# Test results: article PMC10338684
# Target: Helicase protein MOM1 (UniProt Q9M658)
# Assay: mass-spectrometry hit list; affinity purification or IP with mass spectrometry
# Sequence of UniProt Q9M658 (Q9M658 whole entry): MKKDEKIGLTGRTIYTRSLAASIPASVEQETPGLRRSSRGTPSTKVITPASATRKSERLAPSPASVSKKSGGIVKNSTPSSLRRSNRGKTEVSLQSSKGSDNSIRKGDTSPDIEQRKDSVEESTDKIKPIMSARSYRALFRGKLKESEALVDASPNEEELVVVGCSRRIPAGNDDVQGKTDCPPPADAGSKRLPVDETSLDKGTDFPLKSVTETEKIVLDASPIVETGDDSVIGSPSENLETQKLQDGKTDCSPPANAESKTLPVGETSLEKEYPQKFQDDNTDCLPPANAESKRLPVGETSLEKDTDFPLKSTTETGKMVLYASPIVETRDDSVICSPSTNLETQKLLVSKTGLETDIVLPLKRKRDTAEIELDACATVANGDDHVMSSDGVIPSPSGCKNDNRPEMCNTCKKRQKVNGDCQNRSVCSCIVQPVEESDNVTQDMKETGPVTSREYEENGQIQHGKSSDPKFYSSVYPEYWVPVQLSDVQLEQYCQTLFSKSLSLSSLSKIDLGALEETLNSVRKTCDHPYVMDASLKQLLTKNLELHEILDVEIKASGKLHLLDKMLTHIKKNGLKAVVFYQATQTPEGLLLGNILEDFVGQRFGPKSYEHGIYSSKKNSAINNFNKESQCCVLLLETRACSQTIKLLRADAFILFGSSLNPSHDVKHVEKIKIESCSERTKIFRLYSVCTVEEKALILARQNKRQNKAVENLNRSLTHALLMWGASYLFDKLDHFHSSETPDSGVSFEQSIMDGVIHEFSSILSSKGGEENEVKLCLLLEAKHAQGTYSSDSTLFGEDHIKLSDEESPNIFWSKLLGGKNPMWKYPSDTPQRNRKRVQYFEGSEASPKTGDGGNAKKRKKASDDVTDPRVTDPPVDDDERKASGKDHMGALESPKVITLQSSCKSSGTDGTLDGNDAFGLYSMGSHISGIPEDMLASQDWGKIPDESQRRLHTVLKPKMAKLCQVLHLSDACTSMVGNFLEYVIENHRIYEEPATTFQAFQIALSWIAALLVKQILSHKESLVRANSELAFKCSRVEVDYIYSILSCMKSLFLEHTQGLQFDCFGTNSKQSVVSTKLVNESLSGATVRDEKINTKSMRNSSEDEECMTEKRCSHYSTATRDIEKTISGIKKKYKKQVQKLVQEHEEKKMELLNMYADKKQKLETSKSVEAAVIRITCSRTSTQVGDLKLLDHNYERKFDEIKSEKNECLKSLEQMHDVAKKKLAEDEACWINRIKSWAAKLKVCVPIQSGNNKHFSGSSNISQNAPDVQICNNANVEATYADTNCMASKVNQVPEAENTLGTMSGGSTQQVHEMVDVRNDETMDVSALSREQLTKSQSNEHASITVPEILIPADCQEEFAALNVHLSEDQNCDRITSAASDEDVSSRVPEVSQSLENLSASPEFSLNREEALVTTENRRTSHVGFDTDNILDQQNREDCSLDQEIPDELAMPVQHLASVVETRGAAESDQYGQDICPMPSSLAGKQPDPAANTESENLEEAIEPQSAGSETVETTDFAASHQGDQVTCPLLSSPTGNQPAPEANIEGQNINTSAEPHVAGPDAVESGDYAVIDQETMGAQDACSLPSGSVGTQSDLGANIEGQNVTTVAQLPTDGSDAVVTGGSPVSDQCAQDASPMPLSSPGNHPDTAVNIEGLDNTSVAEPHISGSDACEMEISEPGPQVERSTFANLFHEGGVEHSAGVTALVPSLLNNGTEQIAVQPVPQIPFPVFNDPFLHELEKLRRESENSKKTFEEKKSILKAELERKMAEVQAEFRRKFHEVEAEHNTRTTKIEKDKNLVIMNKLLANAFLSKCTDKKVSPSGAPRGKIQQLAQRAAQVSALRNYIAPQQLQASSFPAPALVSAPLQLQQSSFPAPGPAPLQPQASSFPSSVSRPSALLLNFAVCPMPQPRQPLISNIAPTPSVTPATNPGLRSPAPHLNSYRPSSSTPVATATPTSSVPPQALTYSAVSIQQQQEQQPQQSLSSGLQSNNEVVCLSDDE
row,Substance,listed as a hit
1,"DNA-directed RNA polymerase V subunit 1, Q5D869",yes
2,"Protein RNA-directed DNA methylation 3, F4JW79",yes
3,"Lysine-specific demethylase JMJ14, Q8GUI6",yes
4,"E4 SUMO-protein ligase PIAL1, A0A0A7EPL0",yes
5,"Protein MICRORCHIDIA 6, Q56Y74",yes
6,"Structural maintenance of chromosomes flexible hinge domain-containing protein GMI1, F4KFS5",yes
7,"Protein DEFECTIVE IN MERISTEM SILENCING 3, Q94A79",yes
8,"E4 SUMO-protein ligase PIAL2, F4JYG0",yes
9,"Chromatin remodeling ATPase BRAHMA, Q6EVK6",yes
10,"DNA-directed RNA polymerases IV and V subunit 2, Q9LK40",yes
11,"Probable inactive lysine-specific demethylase JMJ19, Q8L7T6",yes
12,"Chromatin structure-remodeling complex protein SYD, F4IHS2",yes
13,"Protein MICRORCHIDIA 1, Q84WV6",yes
14,"PHD finger-containing protein 1, B3H578",yes
15,"ASI1-immunoprecipitated protein 3, Q8RXT5",yes
